Screens (PubChem)
Mdm2-MdmX inh – human Mdm2/MdmX binding inhibition | SaOS-2 split-luciferase Mdm2/MdmX complementation, luminescence | inhibition, % at 8 µM | 330,000 tested, 3% active | O15151+Q00987;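 active means inhibition of at least 50% at 8 µM in the primary screen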
Target sequence (O15151 whole entry, looked up): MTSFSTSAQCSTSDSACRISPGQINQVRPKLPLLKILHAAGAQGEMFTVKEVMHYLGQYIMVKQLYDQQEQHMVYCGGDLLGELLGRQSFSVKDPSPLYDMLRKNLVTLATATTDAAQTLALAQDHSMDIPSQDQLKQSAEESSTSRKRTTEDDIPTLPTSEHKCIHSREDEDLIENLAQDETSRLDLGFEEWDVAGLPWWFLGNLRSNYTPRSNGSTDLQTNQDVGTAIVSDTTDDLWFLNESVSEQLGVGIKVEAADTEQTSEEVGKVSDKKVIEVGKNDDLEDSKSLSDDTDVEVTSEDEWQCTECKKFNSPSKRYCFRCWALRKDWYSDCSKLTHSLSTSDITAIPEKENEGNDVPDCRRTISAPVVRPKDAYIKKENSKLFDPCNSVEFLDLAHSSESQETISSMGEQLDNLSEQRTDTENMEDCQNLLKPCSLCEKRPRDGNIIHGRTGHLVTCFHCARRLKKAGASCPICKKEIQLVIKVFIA
Target sequence (Q00987 whole entry, looked up): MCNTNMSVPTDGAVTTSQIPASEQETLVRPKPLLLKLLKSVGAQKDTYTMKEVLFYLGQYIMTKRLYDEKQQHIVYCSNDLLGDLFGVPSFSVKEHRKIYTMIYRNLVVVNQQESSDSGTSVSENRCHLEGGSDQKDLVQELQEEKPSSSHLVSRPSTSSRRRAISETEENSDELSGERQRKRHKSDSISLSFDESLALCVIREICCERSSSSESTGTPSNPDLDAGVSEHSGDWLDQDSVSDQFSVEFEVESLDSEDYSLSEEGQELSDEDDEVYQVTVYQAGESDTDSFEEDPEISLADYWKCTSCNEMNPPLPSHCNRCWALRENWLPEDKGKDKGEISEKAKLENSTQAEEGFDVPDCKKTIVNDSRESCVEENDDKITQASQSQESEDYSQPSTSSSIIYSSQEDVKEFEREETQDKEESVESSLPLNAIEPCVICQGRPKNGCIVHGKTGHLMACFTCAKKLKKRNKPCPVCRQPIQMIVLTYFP
Gli-Sufu block – Gli-Sufu pathway antagonism | Sufu-KO-LIGHT fibroblasts, Gli luciferase reporter luminescence | inhibition, % at 5 µM | 340,000 tested, 0.74% active;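 active means inhibition above about 55%, limit read from the data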
Beta apoptosis – beta cell apoptosis inhibition; protection from apoptosis, % (no concentration beside the values); 300,000 tested, 0.8% active; INS-1E cytokine-induced death, ATP luminescence, 48 h; percent of positive-control rescue, neutral wells zero; AID 435005;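 active means Every replicate reaches about 75%, or at least half do and their mean reaches it too, limit read from the data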;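 further: higher means more ATP so stronger rescue from cytokine killing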
697 NFkB inh – lowers PMA/ionomycin-induced NF-kB signal in 697 B cells; 697 B-cell NF-kB luciferase reporter, 16 h; inhibition, % at 4 µM; 330,000 tested, 0.33% active; AID 435022; in the data active means inhibition above about 35%
Jurkat NFkB inh – lowers PMA/ionomycin-induced NF-kB signal in Jurkat cells; PMA/ionomycin-induced NF-kB luciferase reporter, luminescence; inhibition, % at 4 µM; 330,000 tested, 0.53% active; AID 435003; in the data active means inhibition above about 50%
Mdm2-MdmX conf – confirmation of human Mdm2/MdmX interaction inhibitors. 10,000 tested, 55% active. shares compounds with Mdm2-MdmX inh. Mdm2-MdmX binding, luminescent assay. AID 489028. inhibition, % at 8 µM; in the data active means inhibition above about 40%
Full FLuc ctr – counter-screen for Mdm2/MdmX inhibitors: full-length luciferase; shares compounds with Mdm2-MdmX inh; SaOS-2 full-length luciferase counterscreen, luminescence; inhibition, % at 8 µM; 6,200 tested, 77% active;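 active means mean inhibition at 8 µM reaching about 37%, which flags the compound as non-specific, limit read from the data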;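 further: p53-null SaOS-2 cells with luciferase driven by a doxycycline-inducible promoter; compound on cells about two nights before reading with doxycycline added after day one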
Numbers stand for hits; i = inactive; nt = no result given. Most compounds without a hit are left out; they make up all but 4% or so of the library.

SMILES	Mdm2-MdmX inh	Gli-Sufu block	Beta apoptosis	697 NFkB inh	Jurkat NFkB inh	Mdm2-MdmX conf	Full FLuc ctr
CC(C)c1nnc(NC(=O)CSc2nnc(NC(=O)c3c(F)cccc3F)s2)s1	i	i	i	i	i	nt	nt
CCN(CC)CCCNC(=O)C1CCN(c2ncnc3c2sc2cccc(F)c23)CC1	i	i	i	i	i	nt	nt
COc1ccc(CN2C(=O)c3ccccc3C(/C=N/OCc3ccc(Cl)cc3)C2=O)cc1 (centres undefined)	67	i	i	i	i	i	nt
COc1ccc(/C=C/C(=O)Nc2ccccc2C(=O)O)cc1OC	62	i	nt	i	i	76	131
CSc1ccccc1NC(=O)CN1CCN(Cc2ccccc2)CC1	i	nt	i	i	i	nt	nt
CCOc1ccc(C(C(=O)NCC2CCCO2)N(Cc2cccc(OC)c2)C(=O)c2snc(C(N)=O)c2N)cc1 (centres undefined)	i	i	i	i	i	nt	nt
CCOC(=O)c1[nH]c2ccc(F)cc2c1NC(=O)CN1CCN(C/C=C/c2ccccc2)CC1	57	i	i	i	i	i	nt
NS(=O)(=O)c1ccc(N=Nc2c(O)ccc3ccccc23)cc1	i	i	i	i	i	nt	nt
Cc1nn(Cc2ccccc2)c(C)c1NC(=O)Cn1nc([N+](=O)[O-])c(Cl)c1C	i	i	i	i	i	nt	nt
COC(=O)CSc1nc2[nH]ncc2c(=O)[nH]1	i	i	i	i	i	nt	nt
COc1ccc(CCn2c(NN=C(C)C)nc3c2c(=O)[nH]c(=O)n3C)cc1	i	i	i	i	i	nt	nt
COc1cc(/C=C(\C#N)c2[nH]nc(N)c2C#N)cc(OC)c1O	65	i	i	i	i	i	nt
Cc1c(Cc2ccccc2)c(=O)n2c([nH]c3ccccc32)c1C#N	61	i	i	i	i	42	57
Cc1ccccc1CN1CCN(CCCc2ccccc2)C(CCO)C1 (centres undefined)	i	i	i	i	i	nt	nt
COc1ccc(C(=O)NNC(=O)c2ccc3ccccc3n2)cc1	63	i	i	i	i	53	53
CCOc1ccccc1NC(=O)CCSc1nc2n[nH]c(C)c2c(=N)n1-c1ccccc1Cl	i	i	i	i	i	nt	nt
c1ccc(-c2noc(-c3ccccc3-c3ccccc3)n2)cc1	i	i	i	i	i	nt	nt
COc1ccc(N(/N=C2\Sc3ccccc3C2=O)C(C)=O)cc1	nt	i	nt	nt	nt	nt	nt
CCOC(=O)c1c(NC(=O)C(NCCN(C)C)c2ccccc2)sc2c1CCCC2 (centres undefined)	94	i	i	i	i	i	69
O=C(NNC(=O)C1CCN(S(=O)(=O)c2ccccc2C(F)(F)F)CC1)c1ccccc1O	52.6	i	i	i	i	53.2	51.3
CC1CC(C)CN(CCCNC(=O)c2ccc3c(c2)N(Cc2ccccc2)C(=O)c2ccccc2S3=O)C1 (centres undefined)	64.2	i	i	i	i	40.8	69.4
CCC(=O)NC(c1ccco1)c1cc(Cl)c2cccnc2c1OC (centres undefined)	i	i	i	i	i	nt	nt
COc1ccc(/C=C/C(=O)c2ccc(OC)cc2OC)cc1	i	i	i	i	i	nt	nt
CCC[C@@H](CNC)NC[C@H](Cc1ccccc1)NCCCCc1ccccc1	97	i	i	i	i	83	55
CCCCCCCN(C(=O)CCl)c1cccc(C)c1	99.3	i	i	i	i	97.2	i
SMILES	Mdm2-MdmX inh	Gli-Sufu block	Beta apoptosis	697 NFkB inh	Jurkat NFkB inh	Mdm2-MdmX conf	Full FLuc ctr
CC(C)CNC(=O)c1c(N)n(/N=C/c2ccccn2)c2nc3ccccc3nc12	i	i	i	i	i	nt	nt
O=C(Nc1ccc(Br)cn1)c1cccc2ccccc12	56.3	i	i	i	i	50.3	80.6
COc1cccc(C2C3=C(CCCC3=O)Nc3nc(-c4cc(OC)c(OC)c(OC)c4)nn32)c1 (centres undefined)	i	i	i	i	i	nt	nt
Cc1c(O)ccc(/C=N/Nc2nc(-c3cccnc3)nc3ccccc23)c1O	66	i	i	i	i	59	70
Cc1cc(C(=O)N2CCCC(N3CCN(c4cccc(Cl)c4)CC3)C2)nc(C)n1 (centres undefined)	i	i	i	i	i	nt	nt
Cc1ccc2cc(CN(CCCN(C)C)C(=S)NCc3ccccc3)c(=O)[nH]c2c1C	55	i	i	i	i	i	nt
O=C(NC(=O)c1ccc(C(F)(F)F)cc1)Nc1ccc(-c2cnco2)cc1	55.5	i	i	i	i	i	nt
